PubChem BioAssay (NCI)
The panel holds about 83,000 compounds, 20% with a hit somewhere; the sample as a whole holds those more often.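 Assay: single dose, 48 h. Readout: percent growth (0 = no net growth; negative = cell death). Active: <10.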 Active and inactive are the calls of the source.

Legend:
Experiment in all cases: NCI-60 one-dose screen, 48 h (100 = growth as untreated, 0 = no growth, -100 = all killed)
HT29 colon = details: 10 µM unless noted
SNB-75 CNS = details: 10 µM unless noted
SNB-19 CNS = details: 10 µM unless noted
U251 CNS = details: 10 µM unless noted
PC-3 prostate = details: 10 µM unless noted
UACC-62 melanoma = details: 10 µM unless noted
LOX IMVI melanoma = details: 10 µM unless noted
SK-MEL-28 melanoma = details: 10 µM
SK-MEL-2 melanoma = details: 10 µM unless noted
EKVX NSCLC = details: 10 µM unless noted
SN12C renal = details: 10 µM unless noted
UO-31 renal = details: 10 µM unless noted
TK-10 renal = details: 10 µM unless noted
ACHN renal = details: 10 µM unless noted
CAKI-1 renal = details: 10 µM unless noted
A498 renal = details: 10 µM unless noted
CCRF-CEM leukemia = details: 10 µM unless noted
MOLT-4 leukemia = details: 10 µM unless noted
SR leukemia = details: 10 µM unless noted

Measured: growth

Cn1nc(C(C)(C)C)cc1NC(=O)Cc1ccc(/C=C2\C(=O)Nc3ccccc32)cc1
active: MOLT-4 leukemia 6.12%
inactive: HT29 colon 58.4% | SNB-75 CNS 75.1% | SNB-19 CNS 63.9% | U251 CNS 55.5% | PC-3 prostate 42.1% | UACC-62 melanoma 41% | LOX IMVI melanoma 53.8% | SK-MEL-28 melanoma 76.7% | SK-MEL-2 melanoma 54.3% | EKVX NSCLC 49.1% | SN12C renal 62% | UO-31 renal 52.5% | TK-10 renal 91.2% | ACHN renal 37.4% | CAKI-1 renal 45.5% | A498 renal 62.9% | CCRF-CEM leukemia 35.8% | SR leukemia 34.9%

COc1cc(C2C(C#N)=C(N)OC3=C2C(=O)c2ccccc2C3=O)cc(OC)c1OC (stereo unspecified)
active: SNB-75 CNS 7.57% | SK-MEL-2 melanoma -2.31% | A498 renal -0.0439%
inactive: HT29 colon 106% | SNB-19 CNS 34.2% | U251 CNS 17.9% | PC-3 prostate 19% | UACC-62 melanoma 25.9% | LOX IMVI melanoma 27.4% | SK-MEL-28 melanoma 58.1% | EKVX NSCLC 52.4% | SN12C renal 39.2% | UO-31 renal 41.2% | TK-10 renal 63.9% | ACHN renal 37.3% | CAKI-1 renal 40.9% | CCRF-CEM leukemia 55.6% | MOLT-4 leukemia 87.1% | SR leukemia 31.6%

CC/C=C\C[C@H](O)C/C=C1/C(=O)C=C[C@@H]1C/C=C\CCCC(=O)OCCS(=O)(=O)c1ccccc1
active: LOX IMVI melanoma -34.1% | CCRF-CEM leukemia 5.02% | MOLT-4 leukemia 8.02% | SR leukemia 8.55%
inactive: HT29 colon 45.1% | SNB-75 CNS 111% | SNB-19 CNS 56.2% | U251 CNS 16.3% | PC-3 prostate 63.4% | UACC-62 melanoma 16.1% | SK-MEL-28 melanoma 73.9% | SK-MEL-2 melanoma 72% | EKVX NSCLC 104% | SN12C renal 37.3% | UO-31 renal 70.4% | TK-10 renal 104% | ACHN renal 86.3% | CAKI-1 renal 65.4% | A498 renal 115%

O=C(Nc1ccc(Cl)cc1)c1cc2ccccc2cc1OP(=O)(O)O
active: SK-MEL-2 melanoma 7.63% | UO-31 renal 2.13% | CAKI-1 renal -8.12%
inactive: HT29 colon 103% | SNB-75 CNS 24.2% | SNB-19 CNS 21.6% | U251 CNS 18.8% | PC-3 prostate 24.6% | UACC-62 melanoma 35.4% | LOX IMVI melanoma 22.9% | SK-MEL-28 melanoma 35.9% | EKVX NSCLC 24.8% | SN12C renal 41.4% | TK-10 renal 18.7% | ACHN renal 17.2% | A498 renal 28.7% | CCRF-CEM leukemia 18.2% | MOLT-4 leukemia 38.9% | SR leukemia 53.9%

CN(O)c1nc(N(C)O)nc(N2CCOCC2)n1
inactive: HT29 colon 23.7% | SNB-75 CNS 29.2% | SNB-19 CNS 32.8% | U251 CNS 31.5% | PC-3 prostate 58.9% | UACC-62 melanoma 29.1% | LOX IMVI melanoma 25.4% | SK-MEL-28 melanoma 61.1% | SK-MEL-2 melanoma 62.6% | SN12C renal 53.7% | UO-31 renal 12.7% | TK-10 renal 16.3% | ACHN renal 17.5% | A498 renal 89.6% | MOLT-4 leukemia 22.1% | SR leukemia 55.6%
active: EKVX NSCLC 5.22% | CAKI-1 renal -11.2% | CCRF-CEM leukemia 5.09%

N[C@@H](CC/[N+]([O-])=N/O)C(=O)O
inactive: HT29 colon 99.8% | SNB-75 CNS 113% | SNB-19 CNS 97.8% | U251 CNS 94.9% | PC-3 prostate 102% | UACC-62 melanoma 98.4% | LOX IMVI melanoma 104% | SK-MEL-28 melanoma 106% | SK-MEL-2 melanoma 107% | EKVX NSCLC 89.3% | SN12C renal 101% | UO-31 renal 94.9% | TK-10 renal 104% | ACHN renal 105% | CAKI-1 renal 97.6% | A498 renal 111% | CCRF-CEM leukemia 105% | MOLT-4 leukemia 104% | SR leukemia 126%

Cc1cccc(NC(=O)c2sc3nc4c(cc3c2N)CCCC4)c1C
inactive: SNB-75 CNS 10.8% | SNB-19 CNS 26.2% | U251 CNS 15.1% | PC-3 prostate 21.2% | UACC-62 melanoma 38.7% | LOX IMVI melanoma 42.3% | SK-MEL-28 melanoma 68.5% | SK-MEL-2 melanoma 49.1% | EKVX NSCLC 45.4% | SN12C renal 38.9% | UO-31 renal 50.6% | TK-10 renal 65.4% | ACHN renal 41.3% | CAKI-1 renal 34.8% | MOLT-4 leukemia 19.3% | SR leukemia 34.7%
active: HT29 colon 2.81% | A498 renal 4.01% | CCRF-CEM leukemia 7.79%

O=C(Nc1ccc(N2CCNCC2)cc1)c1[nH]ncc1Nc1ncnc2sc3c(c12)CCC3
inactive: A498 renal 16.9%
active: HT29 colon -67.3% | SNB-75 CNS -99.5% | SNB-19 CNS -99.5% | U251 CNS -96.5% | PC-3 prostate -83.6% | UACC-62 melanoma -85.1% | LOX IMVI melanoma -91.4% | SK-MEL-28 melanoma -84.7% | SK-MEL-2 melanoma 4.15% | EKVX NSCLC -86.8% | SN12C renal -75.1% | UO-31 renal -85.6% | TK-10 renal -95.3% | ACHN renal -99.5% | CAKI-1 renal -93.1% | CCRF-CEM leukemia -32.1% | MOLT-4 leukemia -39.3% | SR leukemia -8.96%

O=c1oc2ccc(I)cc2c(=O)n1-c1ccc(F)cc1F
active: SNB-75 CNS -13.4% | U251 CNS 8.66% | PC-3 prostate 3.58% | UACC-62 melanoma 0.781% | SK-MEL-2 melanoma -17.3% | UO-31 renal 7.61% | CAKI-1 renal -17.5% | A498 renal -43.9%
inactive: HT29 colon 107% | SNB-19 CNS 14.7% | LOX IMVI melanoma 11.4% | SK-MEL-28 melanoma 18.9% | EKVX NSCLC 59.2% | SN12C renal 10.9% | TK-10 renal 11.6% | ACHN renal 19.6% | CCRF-CEM leukemia 17.2% | MOLT-4 leukemia 13.8%

COc1cc(CNC(=O)Cc2ccccc2)ccc1OCc1cn(-c2ccc(F)cc2)nn1
inactive: HT29 colon 111% | SNB-75 CNS 91.7% | SNB-19 CNS 103% | U251 CNS 97.3% | PC-3 prostate 98.5% | UACC-62 melanoma 85.3% | LOX IMVI melanoma 99.6% | SK-MEL-28 melanoma 103% | SK-MEL-2 melanoma 101% | EKVX NSCLC 94.2% | SN12C renal 93.1% | UO-31 renal 80.7% | TK-10 renal 112% | CAKI-1 renal 91.2% | CCRF-CEM leukemia 100% | MOLT-4 leukemia 114% | SR leukemia 106%

COc1ccc2sc3c(NCCCN)nc4ccccc4c3c(=O)c2c1
inactive: SNB-75 CNS 48.3% | SNB-19 CNS 69.6% | PC-3 prostate 48.8% | UACC-62 melanoma 61% | SK-MEL-28 melanoma 84.8% | SK-MEL-2 melanoma 96.2% | EKVX NSCLC 57.5% | SN12C renal 81.3% | UO-31 renal 67.1% | TK-10 renal 74.8% | ACHN renal 48.7% | CAKI-1 renal 73% | A498 renal 49.8%
active: HT29 colon -47.8% | U251 CNS -58.1% | LOX IMVI melanoma -87.2% | CCRF-CEM leukemia 0.782% | MOLT-4 leukemia -17.3% | SR leukemia 2.94%

O=c1c2cc(F)cc(Cl)c2sc2c(Cl)nc3ccccc3c12
inactive: HT29 colon 101% | SNB-75 CNS 84.6% | SNB-19 CNS 96.5% | U251 CNS 105% | PC-3 prostate 98.9% | UACC-62 melanoma 92.2% | LOX IMVI melanoma 80.9% | SK-MEL-28 melanoma 108% | SK-MEL-2 melanoma 108% | EKVX NSCLC 97.9% | SN12C renal 76.8% | UO-31 renal 72.6% | TK-10 renal 151% | ACHN renal 95.3% | CAKI-1 renal 90.7% | A498 renal 103% | CCRF-CEM leukemia 86.9% | MOLT-4 leukemia 103%

Cc1ccc2[nH]c(=O)cc(-n3nncc3Cn3c4ccccc4c4ccccc43)c2c1
inactive: HT29 colon 113% | SNB-75 CNS 81.2% | SNB-19 CNS 97.1% | U251 CNS 99.2% | PC-3 prostate 92.8% | UACC-62 melanoma 94.9% | LOX IMVI melanoma 98.2% | SK-MEL-28 melanoma 108% | SK-MEL-2 melanoma 103% | EKVX NSCLC 98.2% | SN12C renal 101% | UO-31 renal 73.7% | TK-10 renal 118% | ACHN renal 90% | CAKI-1 renal 85% | A498 renal 80% | CCRF-CEM leukemia 99.5% | MOLT-4 leukemia 101% | SR leukemia 103%

O=C(CCc1nnc2sc(-c3ccc(Cl)cc3Cl)nn12)c1nc2ncccc2[nH]1
inactive: SNB-75 CNS 35.3% | SNB-19 CNS 26.9%
active: HT29 colon -13% | U251 CNS -74.2% | PC-3 prostate -38.6% | UACC-62 melanoma -36.6% | LOX IMVI melanoma -88.3% | SK-MEL-28 melanoma -9.94% | SK-MEL-2 melanoma -11.5% | EKVX NSCLC -26.2% | SN12C renal -7.29% | UO-31 renal -82% | TK-10 renal -31.6% | CAKI-1 renal -15.7% | A498 renal -68.6% | CCRF-CEM leukemia 6.98% | MOLT-4 leukemia 5.44%

Nc1ccc(C2c3ccccc3Oc3ccccc32)cc1
inactive: HT29 colon 99.3% | SNB-75 CNS 84.5% | SNB-19 CNS 105% | U251 CNS 93.3% | PC-3 prostate 90% | UACC-62 melanoma 94.8% | LOX IMVI melanoma 90.8% | SK-MEL-28 melanoma 114% | SK-MEL-2 melanoma 110% | EKVX NSCLC 86.3% | SN12C renal 98.5% | UO-31 renal 81.7% | ACHN renal 97.6% | CAKI-1 renal 87.2% | A498 renal 124% | CCRF-CEM leukemia 94.8% | MOLT-4 leukemia 83% | SR leukemia 97.8%

O=Cc1c(OCc2cnnn2CC(=O)Nc2ccc(Cl)cc2)ccc2ccccc12
inactive: HT29 colon 107% | SNB-75 CNS 81.3% | SNB-19 CNS 93.8% | U251 CNS 101% | PC-3 prostate 105% | UACC-62 melanoma 87% | LOX IMVI melanoma 99.5% | SK-MEL-28 melanoma 102% | SK-MEL-2 melanoma 102% | EKVX NSCLC 96.6% | SN12C renal 97.3% | UO-31 renal 73.2% | TK-10 renal 118% | ACHN renal 94.9% | CAKI-1 renal 94% | A498 renal 96.7% | CCRF-CEM leukemia 110% | MOLT-4 leukemia 90.7% | SR leukemia 90.5%

COc1cc2c(cc1OC)C(=O)C(CC1CCN(C(=O)Nc3ccc(C)cc3)CC1)C2 (stereo unspecified)
inactive: HT29 colon 107% | SNB-75 CNS 88.4% | SNB-19 CNS 95.2% | U251 CNS 106% | PC-3 prostate 88.6% | UACC-62 melanoma 79.9% | LOX IMVI melanoma 96.9% | SK-MEL-28 melanoma 99.1% | SK-MEL-2 melanoma 97.9% | EKVX NSCLC 90.9% | SN12C renal 92.5% | UO-31 renal 60.4% | TK-10 renal 116% | ACHN renal 93.6% | CAKI-1 renal 83.7% | A498 renal 69.4% | CCRF-CEM leukemia 97.8% | MOLT-4 leukemia 102% | SR leukemia 112%
